Results published in PubChem BioAssay.
Activity calls are given as the source filed them. How the calls were made is not given here.

molecular target: Pantothenate synthetase (Mycobacterium tuberculosis (strain ATCC 25618 / H37Rv)) (UniProt P9WIL5); assay: Recombinant Mtb pantothenate synthetase (PanC) inhibitors, coupled enzyme, confirmatory (AID 375); conditions: coupled enzyme assay; at 10 µM, active compounds read high;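 further: 0% = full reaction with vehicle and 100% = no enzyme background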
Sequence (P9WIL5 whole entry, looked up): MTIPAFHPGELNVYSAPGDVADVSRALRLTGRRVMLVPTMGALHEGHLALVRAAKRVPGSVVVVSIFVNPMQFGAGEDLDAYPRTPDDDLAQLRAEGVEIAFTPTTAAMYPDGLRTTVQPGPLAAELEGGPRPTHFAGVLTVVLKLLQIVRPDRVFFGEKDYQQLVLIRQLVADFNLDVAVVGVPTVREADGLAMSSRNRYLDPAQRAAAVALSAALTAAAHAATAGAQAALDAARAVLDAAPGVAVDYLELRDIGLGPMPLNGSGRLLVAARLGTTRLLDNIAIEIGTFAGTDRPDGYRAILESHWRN

SMILES	inhibition
CCOC(=O)N1CCN(C(=O)CCc2ccc(S(=O)(=O)NCCc3ccccc3)cc2)CC1	3% (inactive)
O=C(NCc1cccs1)C1CCN(S(=O)(=O)c2cccs2)CC1	0% (inactive)
CCc1nnc(NC(=O)COC(=O)CN2C(=O)c3ccccc3C2=O)s1	0% (inactive)
CC(=O)c1ccc(-c2nc3ccccc3n2C)o1	0% (inactive)
CCOC(=O)N1CCN(C(=O)Cn2ncn3nc(-c4cccs4)cc3c2=O)CC1	0% (inactive)
CCCCSc1cc(C)nc2ncnn12	0% (inactive)
CC(C)Cc1nnc(NC(=O)CCC(=O)N2CCOCC2)s1	0% (inactive)
Cc1sc2nc(SCC(=O)NCc3ccco3)n(CCc3ccccc3)c(=O)c2c1C	0% (inactive)
Cc1ccc(C(=O)/C=C/Nc2cccc(O)c2)cc1	8% (inactive)
O=C(NCCC1=CCCCC1)N[C@@H](Cc1ccccc1)C(=O)O	6% (inactive)
COc1ccc(OC)c(-n2nnnc2SCC(=O)NCc2ccc3c(c2)OCO3)c1	0% (inactive)
Cn1c(=O)cc(NCCc2ccccc2)[nH]c1=O	0% (inactive)
COc1cc2c(cc1OC)CN(C(=O)COc1ccc(C#N)cc1)CC2	0% (inactive)
CCN1C(=O)/C(=C/N2CCc3ccccc32)SC1=S	0% (inactive)
Cc1ccc(C(=O)NCc2ccc3c(c2)OCO3)cc1S(=O)(=O)N1CCCCC1	0% (inactive)
O=C(O)C1CCCN1C(=O)c1cccs1 (stereo not given)	7% (inactive)
Cc1ccc(N(CC(=O)NCC2CCCO2)S(C)(=O)=O)cc1Cl (stereo not given)	0% (inactive)
CCOC(=O)c1cc2cc(F)ccc2nc1C	1% (inactive)
CCOC(=O)c1nn(-c2sc(C(=O)OC)c(C)c2C(=O)OC)cc1O	18% (inactive)
C(=C\c1ccccc1)/CN1CCN(Cc2ccc3c(c2)OCCO3)CC1	1% (inactive)

SMILES	inhibition
CCCC(CCC)n1[nH]c(=O)c2c(C)cc(C)nc21	0% (inactive)
CCOc1cc(C(=O)N2CCN(c3ccccc3)CC2)cc(OCC)c1OCC	3% (inactive)
CCOc1cc2[nH]c(=S)n(CC3CCCO3)c(=O)c2cc1OCC (stereo not given)	9% (inactive)
O=C(Nc1cccc(F)c1)N1CC=C(n2c(=O)[nH]c3ccccc32)CC1	5% (inactive)
CC(C)(C)C1=C[C@@H](CO)C[C@@H](CO)C1	0% (inactive)
CCCc1nn(CCc2ccccn2)c(N)c1CC	6% (inactive)
CC(C)NC(=O)Nc1cccs1	9% (inactive)
Cn1c(=O)c2c(nc(CN3CCCCC3)n2CCCc2ccccc2)n(C)c1=O	2% (inactive)
O=C(NCCCN1CCOCC1)c1cc(-c2ccc(O)cc2)on1	0% (inactive)
CCN(c1cccc(C(F)(F)F)c1)S(=O)(=O)c1ccc2c(c1)CCN2C(=O)C1CC1	3% (inactive)
CCC(NC(C)C)C(O)c1ccc(O)c(O)c1 (stereo not given)	0% (inactive)
COC(=O)CCn1nnc(-c2cccs2)n1	1% (inactive)
COc1ccc(COC(=O)c2n[nH]c3ccccc23)cc1F	0% (inactive)
CCn1cc(C2Nc3ccccc3C(=O)N2O)c(C)n1 (stereo not given)	0% (inactive)
COc1cccc2cc(C(=O)N3CCN(C45CC6CC(CC(C6)C4)C5)CC3)c(=O)oc12	1% (inactive)
Cc1noc(C)c1CSc1nc2cc(S(=O)(=O)N3CCOCC3)ccc2o1	0% (inactive)
COCCn1c(C)cc(C(=O)COC(=O)c2n[nH]c3ccccc23)c1C	1% (inactive)
Cc1ccccc1Cn1cc(/C=N/n2cnnc2)c2ccccc21	0% (inactive)
Cn1c(=O)oc2cc(S(=O)(=O)N3CCN(c4ccccn4)CC3)ccc21	0% (inactive)
CN(C)c1nc(Nc2ccc(Cl)cc2)nc(OCC#N)n1	6% (inactive)
